Test results published in PubChem BioAssay AID892 (National Center for Advancing Translational Sciences (NCATS), 2007).
Out of some 75,000 compounds screened, about 20 (0.03%) were called active. The call rests on the fitted dose curve; in most records, active means well fitted inhibition curve with a large enough effect; inconclusive means small, poorly fitted or top-dose-only effect; inactive means no such curve, though single readings can be large or run the other way. A selection follows. Square brackets hold non-standard residues; d marks the D form. Peptide text beside a SMILES is read from it. ξ: configuration not given here. ξV = CC(C)C(N)C(=O)O

The molecules below were run against Breast cancer type 1 susceptibility protein (Homo sapiens) (UniProt P38398) (assay: qHTS Assay for Inhibitors of BRCT-Phosphoprotein Interaction (Red Fluorophore)). Details: BRCT-phosphopeptide binding, red fluorescence polarization; series mostly up to 76.9 µM; activity change, negative = inhibition: at the top concentration.
Experimental: NIH Molecular Libraries Screening Centers Network [MLSCN]
NIH Chemical Genomics Center [NCGC]
PI Name: Natarajan, Amarnath; University of Texas
A complex of BRCT (C-terminal portion of BRCA1, MW ~35 kDa, His-tagged) and fluorescently labeled pBACH1 phosphorylated 10 aa peptide fragment of BACH1, a helicase implicated in DNA repair, is incubated with library members. Inhibitors of BRCT-pBACH1 binding are detected by a decrease in the fluorescence polarization (FP) of the fluorophore. In order to minimize the effect of fluorescence artifacts and to increase the overall robustness of the screen, the compound library members were incubated in separate reactions with rhodamine-labeled probe-protein complexes. Protein and labeled probes were supplied by Dr. Amarnath Natarajan, Department of Pharmacology and Toxicology, University of Texas Medical Branch Galveston, TX.
Assay Buffer: 16mM Na2HPO4, 4 mM NaH2PO4, 150 mM NaCl, 1 mM EDTA, 1 mM DTT, 0.02% NaN3, and 0.01% Tween 20 at pH 7.3.
Assay Controls: 100 nM TAMRA labeled decapeptide dispensed into columns 3 and 4 to generate negative control (full inhibition of
binding, -100 % activity). 100 nM labeled decapeptide/100 nM protein in columns 1, 2, 5 - 48. Titration of unlabeled decapeptide control (from 10 mM, then 1:2 dilution in duplicate) pin-transferred to column 2, rows 1 to 16. Column 1 is neutral.
Three uL of reagents were dispensed to 1536-well Greiner black solid-bottom plates. Compounds and controls (23 nL) were transferred via Kalypsys PinTool. The plates were incubated for 12 min at room temperature, and then read on ViewLux (Perkin-Elmer) High-throughput CCD imager using BODIPY for the rhodamine-labeled decapeptide probe polarization filter sets. During dispense, reagent bottles were kept submerged into 4 deg C water bath and all liquid lines were covered with aluminum foil to minimize probe and protein degradation. All screening operations were performed on a Kalypsys robotic system (Kalypsys, Inc., San Diego, CA) containing one RX-130 and two RX-90 anthropomorphic robotic arms. The timing and order of assay plates passing through the screening system were adjusted such that each compound library plate was assayed against the fluorescein- and rhodamine-labeled assay systems at immediately adjacent time points.
On the % scale 0 is the no-effect control and ±100 the full control effect.

Breast cancer type 1 susceptibility protein (Homo sapiens), sequence (P38398 whole entry, looked up): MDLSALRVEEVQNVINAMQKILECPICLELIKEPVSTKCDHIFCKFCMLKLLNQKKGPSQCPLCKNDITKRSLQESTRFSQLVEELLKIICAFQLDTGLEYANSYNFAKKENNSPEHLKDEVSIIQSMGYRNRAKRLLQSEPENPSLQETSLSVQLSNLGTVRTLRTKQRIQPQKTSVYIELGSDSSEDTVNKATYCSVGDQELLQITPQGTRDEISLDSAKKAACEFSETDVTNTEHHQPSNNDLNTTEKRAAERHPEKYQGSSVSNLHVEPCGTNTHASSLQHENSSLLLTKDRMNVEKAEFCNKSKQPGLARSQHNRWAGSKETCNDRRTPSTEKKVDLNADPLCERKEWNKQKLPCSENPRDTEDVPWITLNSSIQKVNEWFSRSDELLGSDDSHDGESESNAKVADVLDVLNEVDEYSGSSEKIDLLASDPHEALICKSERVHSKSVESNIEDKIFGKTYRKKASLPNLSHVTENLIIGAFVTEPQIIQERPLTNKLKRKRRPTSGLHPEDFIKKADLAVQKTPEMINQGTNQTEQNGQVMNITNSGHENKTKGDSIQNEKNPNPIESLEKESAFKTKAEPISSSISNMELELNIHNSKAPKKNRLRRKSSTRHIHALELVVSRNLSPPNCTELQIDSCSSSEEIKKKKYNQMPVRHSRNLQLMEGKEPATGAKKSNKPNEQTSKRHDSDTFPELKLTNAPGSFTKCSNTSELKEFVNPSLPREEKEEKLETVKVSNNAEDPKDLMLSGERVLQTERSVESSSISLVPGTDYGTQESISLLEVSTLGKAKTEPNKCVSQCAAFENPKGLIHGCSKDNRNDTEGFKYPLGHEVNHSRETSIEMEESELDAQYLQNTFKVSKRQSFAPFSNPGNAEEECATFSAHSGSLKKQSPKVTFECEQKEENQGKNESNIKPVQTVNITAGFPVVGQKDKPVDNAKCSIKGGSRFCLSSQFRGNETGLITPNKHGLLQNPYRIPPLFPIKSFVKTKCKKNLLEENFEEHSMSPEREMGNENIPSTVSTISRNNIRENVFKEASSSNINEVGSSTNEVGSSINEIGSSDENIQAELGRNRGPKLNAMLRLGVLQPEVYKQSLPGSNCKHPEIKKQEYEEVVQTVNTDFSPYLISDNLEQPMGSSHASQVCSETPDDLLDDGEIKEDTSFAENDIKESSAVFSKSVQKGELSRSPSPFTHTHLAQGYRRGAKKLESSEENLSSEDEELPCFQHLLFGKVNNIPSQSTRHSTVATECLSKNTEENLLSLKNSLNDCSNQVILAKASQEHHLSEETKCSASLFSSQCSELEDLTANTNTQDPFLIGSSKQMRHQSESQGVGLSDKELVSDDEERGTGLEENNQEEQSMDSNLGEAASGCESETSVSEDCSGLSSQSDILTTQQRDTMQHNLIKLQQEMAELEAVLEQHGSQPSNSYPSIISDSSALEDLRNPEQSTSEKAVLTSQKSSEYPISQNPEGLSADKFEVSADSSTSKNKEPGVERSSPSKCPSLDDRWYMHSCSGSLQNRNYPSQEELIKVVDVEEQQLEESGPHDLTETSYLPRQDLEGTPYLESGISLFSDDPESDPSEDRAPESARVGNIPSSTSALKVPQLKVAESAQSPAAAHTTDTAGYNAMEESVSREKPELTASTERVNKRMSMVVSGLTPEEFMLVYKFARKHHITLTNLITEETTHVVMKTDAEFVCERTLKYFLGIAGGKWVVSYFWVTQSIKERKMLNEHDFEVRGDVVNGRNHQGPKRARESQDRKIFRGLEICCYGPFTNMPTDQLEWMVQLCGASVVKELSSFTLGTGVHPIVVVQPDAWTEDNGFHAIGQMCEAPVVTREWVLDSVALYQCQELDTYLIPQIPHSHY

Activity change, negative = inhibition, inactive:
CCS(=O)(=O)N1CCN(C(=O)c2cccs2)CC1 -0.859%, Cc1nc2cnc(Nc3ccccc3)nc2n(Cc2ccc(F)cc2)c1=O 2.61%, CCCCC[C@H](O)CCCC(=O)O 1.58%, COc1ccc(-c2cc(C(F)(F)F)nc(SCCC(=O)NCc3ccco3)n2)cc1 -0.281%, CCn1cc(C(=O)NCC2COc3ccccc3O2)c2cc(OC)c(OC)cc2c1=O (stereo unspecified) -0.433%, CC(=O)NC(C(=O)NCC(N)=O)C(C)C (stereo unspecified) (Ac-[ξV]-Gly-NH2) 0.622%, CN1CCCC1CCO[C@@](C)(c1ccccc1)c1ccc(Cl)cc1 (stereo partly specified) 1.2%, Nc1ccccc1N 0.594%, COC(=O)[C@@H]1C[C@H]2CC[C@H](O)C[C@H]2N1Cc1ccc(N2CCN(C)CC2)cc1 -0.952%, O=C(O)c1cccc(S(=O)(=O)NCCO)c1 1.54% [at 15.4 µM], CCCN1[C@H](C(=O)OC)C[C@@]2(O)[C@@H](O)[C@@H](O)[C@@H](O)C[C@@H]12 0.469%, CCOC(=O)c1sc(NC(=S)n2cc(C)cn2)c(C(=O)OCC)c1C -1.09%, CCc1nc(C)cn1S(=O)(=O)c1cc(OC)c(C)cc1C 0.696%, COc1ccc(CN2C(=O)CN=C2Nc2ccc(C)cc2C)cc1 0.673%, COc1ccc2c(c1OC)C(=O)N(c1ncn[nH]1)C2 -2.61%, C=CCn1c(COc2ccccc2)nnc1SCC(=O)NCC(=O)OCC 0.0764%, Clc1ccc(C2[C@H]3CN(CC4CCCCC4)[C@H](c4ccccc4)C34CC2(c2cccnc2)C4)cn1 (stereo partly specified) 0.586%, COCC(=O)N1CCC2(CCCN(c3ccccc3)C2)CC1 -0.355%, Cc1cccc(Cn2c(SCCO)nc3c2c(=O)n(C)c(=O)n3C)c1 -1.18%, CS(=O)(=O)N(CC(=O)N1CCOCC1)c1ccc2c3c(cccc13)CC2 0.749%, Cc1cc(C)nc(SCc2nnc(SCC(=O)Nc3ncc(C)s3)n2Cc2ccco2)n1 -0.299%, CCOc1ccc(CNC(=O)C2CC(=O)N(C3CCCC3)C2)cc1OC (stereo unspecified) 1.07%, O=C(Nc1cccc(F)c1)c1ccc(S(=O)(=O)N2CCCC2)cc1 1.38%, COc1ccc(-c2cc(C(F)(F)F)n3nc(C(=O)N4CCOCC4)c(Cl)c3n2)cc1 -0.981%, O=C(OCC(O)C(O)COC(=O)c1ccccc1)c1ccccc1 (stereo unspecified) -0.448%, O=C(c1cnn2ccccc12)N1CCc2ccccc21 -0.328%, CCCNS(=O)(=O)c1ccc2c(c1)CCCN2C(C)=O 0.548%, CC1Cc2ccccc2N1C(=O)Cn1cnc2ccccc2c1=O (stereo unspecified) 0.0211%, COC(=O)COc1ccc(S(=O)(=O)Nc2ccc(NC(C)=O)cc2)cc1 -0.143%, O=C1CCC(C(=O)Nc2ccc(OC(F)F)cc2)N1 (stereo unspecified) -0.0225%, CCOC(=O)N1CCN(C(=O)c2cc3c(-c4ccc(Cl)cc4)nn(C)c3s2)CC1 0.778%, O=C1c2cccnc2C(=O)N1Cc1cccs1 0.534%, Nc1nc(N)c2[nH]c(CNc3ccc(C(=O)O)cc3)nc2n1 1.19% [at 15.4 µM], O=C(O)[C@@H]1[C@@H](C(=O)O)[C@]23C[C@@]2(C(=O)O)[C@]2(C(=O)O)CCC3=C3CCCC312 1.09% [at 15.4 µM], CC(=O)Nc1ccc(S(=O)(=O)N2CCN(CCCOc3cc(C)ccc3C)CC2)cc1 -0.555%, O=C(CSc1nc2[nH]ncc2c(=O)n1-c1ccccc1)N1CCCc2ccccc21 12.7%, CC(C)CNC(=O)C1CCCN(S(=O)(=O)c2ccc(-n3cnnn3)cc2)C1 (stereo unspecified) 1.01%, Cn1c(N)c(C(=O)COC(=O)c2cc(C(F)(F)F)nc3c(C(F)(F)F)cccc23)c(=O)n(C)c1=O -2.05%, CCCC1CC(C)(C(=O)Cn2[nH]c(=O)ccc2=O)OC1=O (stereo unspecified) -1.89%, C[C@@H]1O[C@@H](OC[C@H]2O[C@@H](Oc3c(-c4cccc(O)c4O)oc4cc(O)cc(O)c4c3=O)[C@H](O)[C@@H](O)[C@@H]2O)[C@H](O)[C@H](O)[C@H]1O 0.502%, CCOC(=O)C1CCCCN1Cc1ccc(OC)c(OC)c1OC (stereo unspecified) -0.0383%, O=C(Nc1c(-c2ccccc2)nc2c(Br)cc(Br)cn12)c1ccco1 -1.98%, Cc1ccc(S(=O)(=O)N2CCN(C(=O)CCC(=O)NC3CCCc4ccccc43)CC2)cc1 (stereo unspecified) 1.14%, C[C@@H]1C[C@H]2[C@@H]3C[C@H](F)C4=CC(=O)C=C[C@@]4(C)[C@]3(F)[C@H](O)C[C@]2(C)[C@@]1(O)C(=O)CO -0.634% [at 34.4 µM], Cc1oc(CC(C)C)c(CN2CCCC2)c1C(=O)O -0.0692%, Fc1ccc(OCc2nn3c(Cn4nnc5ccccc54)nnc3s2)cc1 -0.165%, COc1ccc(OC)c(NC(=O)CCN2CCC(C)CC2)c1 -1.49%, COC(=O)c1c(-c2ccc(C)cc2)csc1N -0.205%, O=C(OC(C(=O)NC1CCCC1)c1ccc(F)cc1)c1ccno1 (stereo unspecified) 1.14%, CCOc1ccccc1NC(=O)CCc1ccc(C)o1 0.664%, Cc1c(C(=O)OCC(=O)N(CCC#N)c2ccccc2)oc2c1ccc1ccccc12 -1.38%, O=C1c2cccnc2C(Nc2ccc(S(=O)(=O)N3CCCCCC3)cc2)N1Cc1ccccc1 (stereo unspecified) -1.92%, Cc1cc(C)n(C(=O)c2ccc(S(=O)(=O)N3CCCC3)cc2)n1 0.192%, Cn1c(SCc2nc3ccccc3s2)nnc1-c1ccc2c(c1)OCO2 1.04%, COC(=O)[C@@H]1C[C@@]2(O)[C@H](O)[C@H](O)[C@H](O)C[C@H]2N1Cc1ccc(C(C)(C)C)cc1 0.112%, CC1=C(C(=O)OCc2ccccc2)C(c2ccco2)n2ncnc2N1 (stereo unspecified) 0.427%, CCOC(=O)N1CCC(NC(=O)C(C)n2c3ccccc3c3cnn(C)c(=O)c32)CC1 (stereo unspecified) -0.528%, C=CCNc1nnc(C)c2ccccc12 -0.8%, COc1cccc(N(CC(=O)Nc2cccc(F)c2)S(C)(=O)=O)c1 1.38%, Cc1cnc(CNc2ncncc2-c2ccccc2Cl)cn1 -0.849%, O=C(Cn1nc(C(F)(F)F)c2c1CCC2)NCc1ccc(F)cc1 2.4%, O=C1CC(N2CCN(C(c3ccccc3)c3ccccc3)CC2)C(=O)N1 (stereo unspecified) 0.264%, CCOC(=O)c1cccc(NC(=O)CCc2c(C)nc3ncnn3c2C)c1 -1.78%, C/C(=C\c1ccco1)C1Nc2cccc3cccc(c23)N1 -2.79%, Brc1ccc(OCCn2ccnc2)cc1 1.45%, O=C(Cl)c1ccccc1[N+](=O)[O-] 0.844%
